Measured values: PubChem BioAssay AID1159580 (chemical genetic matrix, 2015)
Among all 5,500 compounds or so, about 2,000 (36%) were called active. Not shown: some 18% with an inconclusive outcome. Cut-off read from the data, not from the text of the source: active = normalized growth mostly below about 0.91 (no sharp cut-off); inconclusive = no clear call, values can overlap the other calls; inactive = mostly above about 0.92. This is one part of the list.

Test: chemical genetic growth profiling, strain panel (AID 1159580);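 note: tested at 20 µM; growth read once vehicle control cultures reached saturation at 30 °C; 1 = growth at the plate median or of vehicle wells; lower values mean less growth of the strain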
Details: growth OD

Measured: normalized growth

Cc1cc(CC(=O)O)n(C)c1C(=O)c1ccc(Cl)cc1
inactive: S. cerevisiae deletion strains, locus YJR075W, strain HOC1, hits give low values 1 | S. cerevisiae deletion strains, locus YKL009W, strain mrt4, hits give low values 0.962 | S. cerevisiae deletion strains, locus YKL068W, hits give low values 1 | S. cerevisiae deletion strains, locus YKL085W, strain MDH1 (second series), hits give low values 0.994 | S. cerevisiae deletion strains, locus YKL085W, strain MDH1, hits give low values 0.994 | S. cerevisiae deletion strains, locus YKL160W, strain elf1, hits give low values 1.05 | S. cerevisiae deletion strains, locus YKL190W, strain CNB1, hits give low values 1.01 | S. cerevisiae deletion strains, locus YKR001C, strain vps1, hits give low values 1.03 | S. cerevisiae deletion strains, locus YKR026C, strain gcn3, hits give low values 1.03 | S. cerevisiae deletion strains, locus YKR091W, strain srl3, hits give low values 1.02 | S. cerevisiae deletion strains, locus YLL001W, strain dnm1, hits give low values 1 | S. cerevisiae deletion strains, locus YLL026W, hits give low values 1.05 | S. cerevisiae deletion strains, locus YLL041C, strain sdh2, hits give low values 1.02 | S. cerevisiae deletion strains, locus YLR027C, strain aat2, hits give low values 1.03 | S. cerevisiae deletion strains, locus YLR039C, strain RIC1, hits give low values 1 | S. cerevisiae deletion strains, locus YLR058C, strain SHM2, hits give low values 0.996 | S. cerevisiae deletion strains, locus YLR102C, strain apc9, hits give low values 1.01 | S. cerevisiae deletion strains, locus YLR113W, strain HOG1, hits give low values 1.01 | S. cerevisiae deletion strains, locus YLR221C, strain rsa3, hits give low values 1.01 | S. cerevisiae deletion strains, locus YLR258W, strain gsy2, hits give low values 1.04 | S. cerevisiae deletion strains, locus YLR262C, strain YPT6 (second series), hits give low values 1.01 | S. cerevisiae deletion strains, locus YLR262C, strain YPT6, hits give low values 1.01 | S. cerevisiae deletion strains, locus YLR268W, strain sec22, hits give low values 0.997 | S. cerevisiae deletion strains, locus YLR320W, strain mms22, hits give low values 0.994 | S. cerevisiae deletion strains, locus YLR330W, strain CHS5, hits give low values 0.992 | S. cerevisiae deletion strains, locus YLR342W, strain FKS1 (second series), hits give low values 0.937 | S. cerevisiae deletion strains, locus YLR342W, strain FKS1, hits give low values 1.01 | S. cerevisiae deletion strains, locus YLR357W, strain rsc2, hits give low values 0.995 | S. cerevisiae deletion strains, locus YLR370C, strain arc18, hits give low values 1.04 | S. cerevisiae deletion strains, locus YLR371W, strain rom2, hits give low values 1.02 | S. cerevisiae deletion strains, locus YLR384C, strain iki3, hits give low values 1.04 | S. cerevisiae deletion strains, locus YLR418C, strain cdc73, hits give low values 0.99 | S. cerevisiae deletion strains, locus YML016C, strain PPZ1, hits give low values 0.994 | S. cerevisiae deletion strains, locus YML032C, strain rad52, hits give low values 1.02 | S. cerevisiae deletion strains, locus YML120C, strain ndi1, hits give low values 1.02 | S. cerevisiae deletion strains, locus YML124C, strain tub3, hits give low values 1.01 | S. cerevisiae deletion strains, locus YMR058W, strain fet3, hits give low values 1.03 | S. cerevisiae deletion strains, locus YMR078C, strain ctf18, hits give low values 1.01 | S. cerevisiae deletion strains, locus YMR125W, strain sto1, hits give low values 1.03 | S. cerevisiae deletion strains, locus YMR129W, hits give low values 1.02 | S. cerevisiae deletion strains, locus YMR205C, strain PFK2, hits give low values 1.02 | S. cerevisiae deletion strains, locus YMR223W, strain ubp8, hits give low values 0.994 | S. cerevisiae deletion strains, locus YMR231W, strain pep5, hits give low values 1.03 | S. cerevisiae deletion strains, locus YMR263W, strain SAP30, hits give low values 0.993 | S. cerevisiae deletion strains, locus YMR307W, strain GAS1, hits give low values 0.947 | S. cerevisiae deletion strains, locus YNL067W, strain RPL9B, hits give low values 0.997 | S. cerevisiae deletion strains, locus YNL071W, strain lat1, hits give low values 1.02 | S. cerevisiae deletion strains, locus YNL128W, strain TEP1, hits give low values 1.01 | S. cerevisiae deletion strains, locus YNL153C, strain GIM3, hits give low values 0.991 | S. cerevisiae deletion strains, locus YNL183C, strain NPR1, hits give low values 0.963 | S. cerevisiae deletion strains, locus YNL209W, strain ssb2, hits give low values 1.05 | S. cerevisiae deletion strains, locus YNL233W, strain BNI4, hits give low values 0.993 | S. cerevisiae deletion strains, locus YNL248C, strain rpa49, hits give low values 1.02 | S. cerevisiae deletion strains, locus YNL250W, strain rad50, hits give low values 1.01 | S. cerevisiae deletion strains, locus YNL271C, strain bni1, hits give low values 1.01 | S. cerevisiae deletion strains, locus YNL298W, strain CLA4, hits give low values 0.998 | S. cerevisiae deletion strains, locus YNL322C, strain KRE1 (second series), hits give low values 1.02 | S. cerevisiae deletion strains, locus YNL322C, strain KRE1, hits give low values 1.01 | S. cerevisiae deletion strains, locus YNR049C, strain mso1, hits give low values 1.02 | S. cerevisiae deletion strains, locus YNR052C, strain pop2, hits give low values 1.01 | S. cerevisiae deletion strains, locus YOL006C, strain TOP1, hits give low values 0.895 | S. cerevisiae deletion strains, locus YOL012C, strain htz1 1.55 | S. cerevisiae deletion strains, locus YOL147C, strain pex11, hits give low values 1.02 | S. cerevisiae deletion strains, locus YOR001W, strain rrp6, hits give low values 1.01 | S. cerevisiae deletion strains, locus YOR061W, strain CKA2, hits give low values 1.01 | S. cerevisiae deletion strains, locus YOR069W, strain VPS5, hits give low values 1 | S. cerevisiae deletion strains, locus YOR070C, strain gyp1, hits give low values 1.02 | S. cerevisiae deletion strains, locus YOR080W, strain dia2, hits give low values 1.03 | S. cerevisiae deletion strains, locus YOR083W, strain WHI5, hits give low values 1.04 | S. cerevisiae deletion strains, locus YOR106W, strain vam3, hits give low values 1.05 | S. cerevisiae deletion strains, locus YOR136W, strain idh2, hits give low values 1.02 | S. cerevisiae deletion strains, locus YOR144C, strain elg1, hits give low values 1.01 | S. cerevisiae deletion strains, locus YOR184W, strain ser1, hits give low values 0.983 | S. cerevisiae deletion strains, locus YOR231W, strain MKK1, hits give low values 1.01 | S. cerevisiae deletion strains, locus YOR265W, strain rbl2, hits give low values 1.05 | S. cerevisiae deletion strains, locus YOR270C, strain vph1, hits give low values 1.05 | S. cerevisiae deletion strains, locus YOR290C, strain snf2, hits give low values 1.06 | S. cerevisiae deletion strains, locus YOR316C, strain cot1, hits give low values 1.01 | S. cerevisiae deletion strains, locus YPL051W, strain arl3, hits give low values 1.04 | S. cerevisiae deletion strains, locus YPL055C, strain LGE1, hits give low values 1 | S. cerevisiae deletion strains, locus YPL078C, strain atp4, hits give low values 1.04 | S. cerevisiae deletion strains, locus YPL106C, strain sse1, hits give low values 1.04 | S. cerevisiae deletion strains, locus YPL240C, strain hsp82, hits give low values 1.03 | S. cerevisiae deletion strains, locus YPL241C, strain CIN2, hits give low values 0.996 | S. cerevisiae deletion strains, locus YPL256C, strain CLN2, hits give low values 1.02 | S. cerevisiae deletion strains, locus YPR119W, strain clb2, hits give low values 1.01 | S. cerevisiae deletion strains, locus YPR141C, strain kar3, hits give low values 1.01 | S. cerevisiae deletion strains, locus YPR163C, strain tif3, hits give low values 1.01 | S. cerevisiae deletion strains, locus YPR167C, strain met16, hits give low values 1 | S. cerevisiae deletion strains, strain wtn01, hits give low values 1.01 | S. cerevisiae strains, strain wild type, hits give low values 1.01
active: S. cerevisiae deletion strains, locus YNL307C, strain MCK1, hits give low values 0.901
